Inconclusive results are not listed. Activity calls are given as the source filed them. How the source made its calls: active means hit-call score of the fitted dose curve at least 0.9, where 1 is the maximum; inconclusive means response in the unintended direction; inactive means score below 0.9.
target: Oxysterols receptor LXR-alpha (Homo sapiens) (UniProt Q13133); test: ATG_LXRa_TRANS: Attagene TRANS-FACTORIAL HepG2 Assay for human Liver X Receptor alpha (LXRa) (AID 2282980); settings: HepG2 Attagene TRANS reporter, LXRa transactivation
Protocol: ATG_TRANS is a cell-based, multiplexed-readout assay that uses HepG2, a human liver cell line, with measurements taken at 24 hours after chemical dosing in a 24-well plate.ATG_LXRa_TRANS is one of 30 assay component(s) measured or calculated from the ATG_TRANS assay. It is designed to make measurements of mRNA induction, a form of inducible reporter, as detected with fluorescence intensity signals by Reverse transcription polymerase chain reaction (RT-PCR) and Capillary electrophoresis technology.Data from the assay component ATG_LXRa_TRANS was analyzed into 1 assay endpoint. This assay endpoint, ATG_LXRa_TRANS, was analyzed in the positive analysis fitting direction relative to DMSO as the negative control and baseline of activity. Using a type of inducible reporter, measures of mRNA for gain-of-signal activity can be used to understand the reporter gene at the transcription factor-level as they relate to the gene NR1H3. Furthermore, this assay endpoint can be referred to as a primary readout, because this assay has produced multiple assay endpoints where this one serves a reporter gene function. To generalize the intended target to other relatable targets, this assay endpoint is annotated to the nuclear receptor intended target family, where the subfamily is non-steroidal.
Human liver HepG2 cells are transiently transfected with multiple reporter transcription units (MRTUs) in 6-well plates using FuGene 6 reagent (Roche; 3 ml FuGene/1 mg DNA). The MRTU constructs are regulated by a cis-regulating element (promoter). […] A major difference between the CIS and TRANS system is that in CIS activities of endogenous TFs are measured, whereas the TRANS assay evaluates changes in activities of exogenous, chimeric NR-Gal4 proteins. […] At the end of 24 hour incubation, total RNA was isolated using TriZol reagent (Invitrogen). The isolated RNA is then reverse-transcribed using oligo(dT) primer and Mo-MLV reverse transcriptase (Invitrogen) with DNAse I (Ambion) treatment for 30 min. The one-tenth of the produced cDNA was amplified by PCR using Taq DNA polymerase (Invitrogen) and two reporter sequence-specific primers. The PCR products were fluorescently labeled by primer extension with 6-arboxyfluorescein (6-FAM) 5'-labeled reporter sequence-specific primer (2 min at 95 C, 20 s at 68 C and 10 min at 72 C) and these products were digested with 5U of HpaI (New England Biolabs) for 2h at 37 C. The fragments were purified using Qiaquick PCR columns (Qiagen), analyzed on an ABI 3130xL genetic analyzer (Applied Biosystems) with peak positions identified by using a set of X-rhodamine (ROX)-labeled MapMarker1000 molecular weight standards (BioVentures). The raw capillary electrophoresis data was processed using Attagraph software (Attagene).

Sequence of Oxysterols receptor LXR-alpha (Homo sapiens) (Q13133 whole entry, looked up): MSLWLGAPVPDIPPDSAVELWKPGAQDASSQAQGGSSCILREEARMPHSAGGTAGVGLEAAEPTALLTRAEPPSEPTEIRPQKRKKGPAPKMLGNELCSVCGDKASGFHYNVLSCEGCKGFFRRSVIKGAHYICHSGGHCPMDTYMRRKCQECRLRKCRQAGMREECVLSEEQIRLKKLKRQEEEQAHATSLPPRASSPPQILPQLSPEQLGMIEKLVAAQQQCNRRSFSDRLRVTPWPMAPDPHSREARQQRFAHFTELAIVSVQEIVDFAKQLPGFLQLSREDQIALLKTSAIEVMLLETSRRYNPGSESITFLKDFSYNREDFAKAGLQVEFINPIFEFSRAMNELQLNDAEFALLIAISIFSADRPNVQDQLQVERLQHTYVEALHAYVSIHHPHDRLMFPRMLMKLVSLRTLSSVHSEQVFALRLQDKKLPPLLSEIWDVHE

| Structure (SMILES) | outcome |
| --- | --- |
| CC(C)c1cc(C(C)C)cc(C(C)C)c1 | inactive |
| Fc1ccc(Br)cc1 | inactive |
| C=CC(C)(O)CC/C=C(\C)CC (stereo not given) | inactive |
| CCCCC1CCC(=O)O1 (stereo not given) | inactive |
| O=C(OCc1ccccc1)c1ccc(O)cc1 | inactive |
| NNS(=O)(=O)c1ccc(Oc2ccc(S(=O)(=O)NN)cc2)cc1 | inactive |
| CC(=O)CCC1=C(C)CCCC1(C)C | inactive |
| C=CC(=O)OCCCCCCCC(C)C | inactive |
| Cc1cc(=O)[nH]c(=O)[nH]1 | inactive |
| O=C(O[C@@H]1Cc2c(O)cc(O)cc2O[C@@H]1c1cc(O)c(O)c(O)c1)c1cc(O)c(O)c(O)c1 | inactive |
| C=CCCCCCCCCC=O | inactive |
| O=C(O)c1cc(O)c2ccccc2c1O | inactive |
| CC(=O)OCC=C(C)C | inactive |
| C=CC(=O)OCCCCCCOC(=O)C=C | inactive |
| COC(=O)CC(C)CCC=C(C)C (stereo not given) | inactive |
| O=C1CCCCC1C1CCCCC1 (stereo not given) | inactive |
| Clc1cccnc1 | inactive |
| O=c1c(O)c(-c2ccc(O)cc2O)oc2cc(O)cc(O)c12 | inactive |
| Oc1c(Cl)cc(Cl)c(Cl)c1Cl | inactive |
| CCCCCCCC(=O)OCC(COC(=O)CCCCCCC)OC(=O)CCCCCCC | inactive |

| Structure (SMILES) | outcome |
| --- | --- |
| CN(C)c1ccc2nc3ccc(=[N+](C)C)cc-3sc2c1 | inactive |
| c1ccc(-c2nc3ccccc3[nH]2)cc1 | inactive |
| C=C[Si](OCCOC)(OCCOC)OCCOC | inactive |
| CCCCOCC(C)O (stereo not given) | inactive |
| C=CCNCC=C | inactive |
| O=C(O)CCC(=O)O | inactive |
| Cc1cc(C)n(CO)n1 | inactive |
| Cc1noc(NS(=O)(=O)c2ccc(N)cc2)c1C | inactive |
| CC1(C)CCC[C@]2(C)[C@H]3CC(=O)O[C@]3(C)CC[C@@H]12 | inactive |
| O=S(=O)(O)c1ccc(N=Nc2c(O)ccc3ccccc23)cc1 | inactive |
| CCCCNS(=O)(=O)c1ccccc1 | inactive |
| O=C(C=Cc1ccccc1)OCCc1ccccc1 | inactive |
| O=C(Cl)c1ccc(C(=O)Cl)cc1 | inactive |
| CC(C)(CO)COC(=O)C(C)(C)CO | inactive |
| Cc1cccc(C(C)(C)C)c1O | inactive |
| C=CC(=O)O[C@H]1C[C@@H]2CC[C@@]1(C)C2(C)C | inactive |
| O=C1CCCCCCCCCCC1 | inactive |
| CCN1CN(CC)CN(CC)C1 | inactive |
| O=C1CCCCCCCCCCCN1 | inactive |
| CCCCCCCCC(CO)CCCCCC (stereo not given) | inactive |

Source: PubChem BioAssay (EPA / NIEHS)
